# Source: PubChem BioAssay AID504882 (Broad Institute, 2011)
# Hit rate of the full screen: of about 1,200 compounds, about 290 (24%) were called active. Roughly 9% stayed inconclusive and do not appear here. The rule behind the calls is not given here. Only a sample is shown. Results with a measured potency or affinity are listed apart.
# Assay: LCL viability reduction – cell-based, plate reader, cherry-picks, set 2, cytotoxicity control, dose response (AID 504882)
# Conditions: EBV lymphoblastoid cells (LCL) viability; series mostly up to 19.5 µM
row,Compound,outcome
1,CC(=O)Nc1cccc(-c2cnc(N)c(C(=O)c3cccnc3)n2)c1,inactive
2,O=C(O)c1cc(=O)c2c(OCC(O)COc3cccc4oc(C(=O)O)cc(=O)c34)cccc2o1,inactive
3,Cn1cc(SCC(=O)NCC2CCCO2)c2ccccc21 (stereo unspecified),inactive
4,Cc1ccc(-n2c(C)c([N+](=O)[O-])c3ccc(O)c(CN(C)C)c32)cc1,inactive
5,NC1=NC(=O)NC1(c1ccccc1)c1ccccc1,inactive
6,Cn1nc(-c2ccc(N3CCOCC3)c(NS(=O)(=O)c3ccccc3)c2)c2ccccc2c1=O,inactive
7,COc1ccccc1N1CCN(C(=O)CCC(=O)N2CCN(c3ccc(F)cc3)CC2)CC1,inactive
8,COc1ccc(/C=C/C(=O)OCC(=O)NCc2ccco2)cc1OC,inactive
9,CCOc1ccc(C(=O)NC(=S)N(Cc2ccccc2)Cc2ccccc2)cc1,inactive
10,COc1ccc2cc(-c3cc(C(=O)OCC(=O)NC4CCS(=O)(=O)C4)c4ccccc4n3)ccc2c1 (stereo unspecified),inactive
11,O=C(CCCOc1ccccc1)N1CCN(c2ccccc2)CC1,inactive
12,CCn1c(CCNC(=O)c2ccc(OC)cc2)nnc1SCc1ccc(Cl)cc1Cl,inactive
13,CC1S/C(=C(\C#N)C(=O)NCc2ccco2)N(Cc2ccco2)C1=O (stereo unspecified),inactive
14,Cc1onc(-c2c(Cl)cccc2Cl)c1C(=O)N[C@@H]1C(=O)N2[C@@H]1SC(C)(C)[C@@H]2C(=O)O,inactive
15,Cc1cc(C)nc(SCC(=O)OCN2C(=O)c3ccccc3C2=O)n1,inactive
16,Nc1ccccc1SC1CC(=O)N(c2ccccc2Cl)C1=O (stereo unspecified),inactive
17,Cc1ccccc1C(=O)N1CCN(c2ccc(NC(=O)c3ccco3)cc2Cl)CC1,inactive
18,CCOc1ccccc1NC(=O)Cn1c(=O)sc2ccccc21,inactive
19,COc1ccc(C(Nc2ccccn2)c2oc(CO)cc(=O)c2O)cc1 (stereo unspecified),inactive
20,CC(=O)c1ccc(NC(=O)c2noc3c2CCC3)cc1,inactive
21,O=c1nc(N/N=C/C=C/c2ccccc2)cn[nH]1,inactive
22,Cc1ccc(S(=O)(=O)NC(CC(C)C)C(=O)NCC(c2ccco2)N2CCCCC2)cc1 (stereo unspecified),inactive

row,Compound,outcome
1,COc1ccc(S(=O)(=O)NC(CC(=O)NCc2ccco2)C(C)C)cc1 (stereo unspecified),inactive
2,Cc1nnc(SCC(=O)N2CCC(c3noc4ccc(F)cc34)CC2)s1,inactive
3,CCC(=O)NC(=S)Nc1ccccc1C(F)(F)F,inactive
4,COc1ccc(NC(=O)C[C@H]2C(=O)N(CCc3ccccc3)C[C@@H]2c2ccc(OC)cc2)cc1,inactive
5,CC(C)c1cc(NC(=O)c2ccccc2)cc(C(C)C)c1O,inactive
6,O=C1OCC2=C1C(c1ccc3c(c1)OCO3)c1cc3c(cc1O2)OCO3 (stereo unspecified),inactive
7,CCCCCC(=O)NC(=S)Nc1ccc(Br)cc1C,inactive
8,Cc1cc(C(=O)CN2C(=O)c3ccccc3C2=O)c(C)n1Cc1cccs1,inactive
9,COc1ccc(C(=O)N(CN2CCCC2=O)c2cc(C)on2)cc1OC,inactive
10,Cn1c(=O)[nH]c(=O)c2c1nc(CN1CCOCC1)n2CCCc1ccccc1,inactive
11,Cc1c(NC(=O)c2cc(-c3cccs3)nc3ccccc23)c(=O)n(-c2ccccc2)n1C,inactive
12,CN(C1CCCCC1)S(=O)(=O)c1ccc(C(=O)N2CCN(c3nc4ccccc4s3)CC2)cc1,inactive
13,O=C(CN1C(=O)CCOc2ccccc21)Nc1ccc(Cl)c(S(=O)(=O)N2CCOCC2)c1,inactive
14,Cc1cccc(CNc2ncnc3ccc(-c4ccoc4)cc23)c1,inactive
15,COc1cc(-c2nc(C(=O)NCC3CCCO3)cc3c2[nH]c2ccccc23)cc(OC)c1OC (stereo unspecified),inactive
16,CC(C)CC1C(=O)N(Cc2cn(CC3CCCCC3)nn2)CCS(=O)(=O)N1Cc1ccc(-c2ccc(F)nc2)cc1 (stereo unspecified),inactive
17,CCOC(=O)OC(C)OC(=O)[C@@H]1N2C(=O)[C@@H](NC(=O)[C@H](N)c3ccccc3)[C@H]2SC1(C)C (stereo partly specified),inactive
18,CCCc1cc(=O)[nH]c(SCC(=O)NC2CCCCC2)n1,inactive
19,Cc1ccc(C)c(N2CCN(S(=O)(=O)c3ccc4c(c3)CCN4C(=O)CCC(=O)O)CC2)c1,inactive
20,Cc1ccnc(SCCn2c(N3CCN(c4ccccc4)CC3)nc3c2c(=O)[nH]c(=O)n3C)n1,inactive
21,O=C(CCC(=O)NNC(=O)Nc1cccc(Cl)c1)NCc1ccccc1,inactive
22,Cc1ccccc1C(=O)NC(=S)Nc1ccc(N2CCN(C(=O)c3ccccc3)CC2)cc1,inactive

row,Compound,outcome
1,COCCNC(=O)NC12CC3(C)CC(C)(CC(C)(C3)C1)C2,inactive
2,COCCn1c(SCc2ccc(C(=O)OC)o2)nnc1-c1c[nH]c2ccccc12,inactive
3,COc1ccc(C(=O)Nc2cccc(C(=O)N/N=C/c3ccc(OC)cc3OC)c2)cc1,inactive
4,CCOc1ccc(OCc2cccc(C(=O)N3CCCC3)c2)cc1,inactive
5,O=S(=O)(N/N=C/c1ccccc1F)c1ccccc1,inactive
6,CSc1nc2cc3c(cc2n1C(=O)c1ccc(C)cc1)OCCO3,inactive
7,Nc1cc2ccncc2c2ccccc12,inactive
8,CC(C)NCC(O)COc1cccc2ccccc12 (stereo unspecified),inactive
9,COc1ccc(-n2c(C)c([N+](=O)[O-])c3ccc(O)c(CN(C)C)c32)cc1,inactive
10,Cc1ccc(C(=O)NCC(=O)N(C)Cc2cccc(F)c2)s1,inactive
11,COc1ccc(-n2c(C)c(C(C)=O)c3cc(O)ccc32)cc1,inactive
12,CC(CNC1CCCCC1)OC(=O)c1ccccc1 (stereo unspecified),inactive
13,CC(C)c1ccc(OCc2cccc(C(=O)N/N=C/c3cccnc3)c2)cc1,inactive
14,CC(C)(C)c1ccc(-c2noc(CCC(N)=O)n2)cc1,inactive
15,COCCn1c(SCC(=O)NCc2ccco2)nnc1-c1c[nH]c2ccccc12,inactive
16,CCOC(=O)C1=C(C)NC(C)=C(C(=O)OCC)C1C(=O)OCC(=O)N(C)C1CCS(=O)(=O)C1 (stereo unspecified),inactive
17,COc1ccc(-c2csc3ncnc(NCCCO)c23)cc1,inactive
18,COc1cc(C2NC(=O)NC(C)=C2C(=O)OC2CCCC(C)C2)cc(Br)c1O (stereo unspecified),inactive
19,COc1cccc(CC(=O)NNC(=O)c2ccc3c(c2)OCO3)c1,inactive
20,CCCN(CC)c1ncnc2[nH]ncc12,inactive
21,Cc1cc(N2CCOCC2)c2c(N)c(Br)cc(C)c2n1,inactive
22,CCOc1ccccc1C(=O)NC1CC2CCCC(C1)N2Cc1nnnn1Cc1ccco1 (stereo unspecified),inactive
